Screening data as filed in PubChem BioAssay.
An excerpt weighted towards active compounds, which were near 3.2% of everything screened.
PNC inhibitor: inhibitors of perinucleolar compartment assembly; activity change (PNC), negative = inhibition, % at 10 µM; hit rate 3.1% among 140,000; PC3M PTB-GFP, PNC prevalence imaging, 16 h; hits give low values;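 active means readout at or below -70, meaning at least 70% loss of cells showing the perinucleolar compartment, a nuclear body marking cancer cells; inconclusive means readout between -30 and a set limit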;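 further: plate controls were DMSO wells for no effect and camptothecin positive control wells for full effect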
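PC3M cells stably expressing PTB-GFP, 750–1000 cells/well, treated 16 h at 37 °C with compound (23 nl of library stock), in duplicate. After paraformaldehyde fixation and Hoechst stain, imaged at 20x; PNC prevalence scored by image analysis.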
ALOX12 inhib: inhibitors of human 12-lipoxygenase (ALOX12). Potency, µM (top dose mostly 57.1 µM), for the others: at the top dose activity change, negative = inhibition, most hits filed as inhibitors. P18054. hit rate 0.12% among 150,000. purified 12-hLO, xylenol orange hydroperoxide absorbance; further: potency means the concentration at half of the fitted maximal effect; nearly all actives have a fitted effect of over 55% in size
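Xylenol orange chromogenic assay: hydroperoxide from 12hLO oxidises Fe(II), giving red-shifted Fe(III)-XO absorbance. Conditions: 150 nM enzyme, 40 uM arachidonic acid, 25 mM Hepes pH 7.0, 0.01% Triton X-100, 30 min, room temperature.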
ALOX15B inhib: 15-hLO-2 (ALOX15B) enzyme inhibition; O15296; purified 15hLO-2, xylenol orange hydroperoxide absorbance; Potency, µM (top dose mostly 57.1 µM), for inactives: top-dose activity change, negative = inhibition, actives largely listed as inhibitors; hit rate 0.56% among 110,000; AID 881; further: potency means the concentration at half of the fitted maximal effect; nearly all actives have a fitted effect of over 60% in size
Target sequence (O15296 whole entry, looked up): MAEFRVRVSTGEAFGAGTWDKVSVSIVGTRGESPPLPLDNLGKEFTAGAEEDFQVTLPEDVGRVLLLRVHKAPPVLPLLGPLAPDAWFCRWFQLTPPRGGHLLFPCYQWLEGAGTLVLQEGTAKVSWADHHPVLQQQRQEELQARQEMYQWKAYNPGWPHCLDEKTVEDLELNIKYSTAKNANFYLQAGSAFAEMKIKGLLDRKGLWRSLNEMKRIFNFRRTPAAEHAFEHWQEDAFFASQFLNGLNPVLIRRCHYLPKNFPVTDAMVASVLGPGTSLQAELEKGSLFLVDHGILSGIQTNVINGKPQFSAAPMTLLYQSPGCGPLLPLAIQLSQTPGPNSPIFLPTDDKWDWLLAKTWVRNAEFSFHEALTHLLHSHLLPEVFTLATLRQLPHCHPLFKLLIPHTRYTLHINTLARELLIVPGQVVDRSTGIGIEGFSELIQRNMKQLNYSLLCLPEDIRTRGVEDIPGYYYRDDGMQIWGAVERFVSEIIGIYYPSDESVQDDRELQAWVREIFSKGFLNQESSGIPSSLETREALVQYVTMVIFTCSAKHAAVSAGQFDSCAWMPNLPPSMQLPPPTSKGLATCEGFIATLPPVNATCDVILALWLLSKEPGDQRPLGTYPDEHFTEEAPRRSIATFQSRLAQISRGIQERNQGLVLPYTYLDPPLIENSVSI
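Read-out: hydroperoxide product oxidises ferrous iron, measured as xylenol orange complex via the 573-to-405 nm absorbance ratio after 30 min. Reaction: 50 nM enzyme, 15 min compound preincubation, 45 uM arachidonic acid, 90 min RT, Hepes pH 7.5 with Triton X-100.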
The depositor's hits bear a star; ? = inconclusive; . = no result shown; ! = not active in a repeat; [ ] = another dose, or the depositor's remark. Unless noted, the call rests on the fitted dose curve; in most records, active means well fitted curve in the direction sought with a large enough effect; inconclusive means small, poorly fitted or top-dose-only effect, or another doubt; inactive means no such curve, though single readings can be large; an effect the other way counts as inactive or inconclusive. Unless noted, on the % scale 0 is the no-effect control and ±100 the full control effect.

SMILES | PNC inhibitor | ALOX12 inhib | ALOX15B inhib
Nc1nc(CN2CCCCCC2)nc(Nc2ccccc2)n1 | ? | 5.3% | 47.3%
Cc1cccc(C)c1Nc1oc(-c2ccccc2)nc1-c1cccc2ccccc12 | . | -4.0% | .
COc1cccc(Nc2ncc3nc(-c4cccs4)c(=O)n(-c4ccccc4)c3n2)c1 | . | . | -8.7%
CC(C)(Oc1ccc([C@@H]2CC2(Cl)Cl)cc1)C(=O)O | . | -1.4%[25.6 µM] | 8.9%[25.6 µM]
Cc1cc(C)c(NC(=O)Nc2ccccc2)c(Cl)c1 | -113.8* | 4.3% | .
CC1=NN(c2ccccc2)C(=O)/C1=C\c1c(C)[nH]n(-c2ccccc2)c1=O | 20.0 | -1.6% | 1.6%
CN1CCN(c2ncc3nc(-c4ccc(F)cc4)c(=O)n(C4CC4)c3n2)CC1 | . | . | -7.4%
COc1ccc(N2CCN(Cc3nc4c(c(=O)[nH]c(=O)n4C)n3CC(C)=O)CC2)cc1 | -90.2* | 6.9% | .
CC(=O)N1CCC(=NNC(=O)c2cccs2)CC1 | -109.0* | 0.5% | .
O=C(O)c1cccc(N2C(=O)C3CC=CCC3C2=O)c1 (stereo unspecified) | -100.0* | 3.4% | .
CC(C)CCN1CC(C(=O)N2CCN(c3ccc(F)cc3)CC2)CC1=O (stereo unspecified) | 3.7 | -2.0% | 1.1%
COCCCNC(=S)N(Cc1cccnc1)Cc1ccc(OC)c(OC)c1 | 15.5 | 2.2% | .
CCOC(=O)Nc1cc(C)ccc1OC | -7.8 | 0.5% | -1.5%
Cc1cccc(NC(=O)c2cnc3n(c2=O)CCS3)c1 | 18.5 | -1.1% | .
O=C(NCc1cccnc1)C1CC(c2ccc(F)cc2)=NO1 (stereo unspecified) | 5.5 | -7.0% | 3.7%
C/C=C/COc1nc2c(c(=O)n(C)c(=O)n2C)n1C | -100.0* | 1.9% | .
O=C(O)C1CCCNC1 (stereo unspecified) | -82.7* | -1.6% | .
CC(=O)O[C@H]1C2OC(=O)C(C)=C2[C@@H]2OC(=O)[C@]3(CCC4OC41C)OC23 (stereo partly specified) | -118.9* | -1.8% | .
O=C(O)[C@@H]1[C@@H](C(=O)Nc2ncccn2)[C@@H]2C=C[C@@H]1O2 | . | 6.2%[11.4 µM] | 0.6%[11.4 µM]
CCOC(=O)C1CCN(C(=O)C(C)Sc2ccc(Cl)cc2)CC1 (stereo unspecified) | -11.6 | -0.4% | .
CC(=O)Nc1ccc(NC(=O)C(C)OC(=O)CN(C)S(=O)(=O)c2ccc(Cl)cc2)cc1 (stereo unspecified) | -113.4* | -0.2% | 3.6%
Brc1ccccc1-c1nnc(CSc2nnc3sc4ccccc4n23)o1 | -17.0 | 2.7% | -8.9%
CNc1nc(CCN2C(=O)c3ccccc3C2=O)cs1 | -4.7 | 1.1% | -2.6%
O=C(c1ccccc1Nc1ccc(SC(F)F)cc1)N1CCCCCC1 | 25.5 | -6.8% | -4.8%
O=C(Nc1ccccc1)c1cnc2n(c1=O)CCS2 | -119.3* | -3.6% | .
SMILES | PNC inhibitor | ALOX12 inhib | ALOX15B inhib
O=C(/C=C/c1ccccc1Cl)N(Cc1ccc(Cl)cc1)C1CCS(=O)(=O)C1 (stereo unspecified) | -98.2* | -2.5% | .
CCOc1nc(NCCC2=CCCCC2)nc(N2CCOCC2)n1 | -23.5 | -0.3% | 39.0%
CCCOC(=O)c1c(NC(=O)CCCn2nc([N+](=O)[O-])c(Cl)c2C)sc(C(=O)OC)c1C | 20.3 | 0.3% | .
COc1ccc(N=C2SC(CC(=O)Nc3ccccc3OC)C(=O)N2Cc2ccco2)cc1 (stereo unspecified) | -103.9* | -0.8% | .
CCC(=O)N1C(=O)CCN(C(C)=O)c2ccccc21 | -93.7* | -1.9% | .
COc1ccc(OC)c(C2=NOC(C(=O)NCc3ccco3)C2)c1 (stereo unspecified) | 22.3 | -5.4% | -6.8%
Cc1ccc(CN2C(=O)c3ccccc3C2C(=O)NCc2cccnc2)cc1 (stereo unspecified) | 25.2 | -4.1% | 14.6%
CCOC(=O)c1sc2ccc(S(=O)(=O)N3CC(C)CC(C)C3)cc2c1N (stereo unspecified) | -28.4 | -0.2% | .
N#CCC(CNc1ncc(C(F)(F)F)cc1Cl)OC(=O)c1cccc([N+](=O)[O-])c1 (stereo unspecified) | ? | -3.9% | -0.1%
Cc1[nH]c2ccccc2c1C(=O)CN1CCCCC1C (stereo unspecified) | -96.3* | -20.3% | 4.3%
CCc1ccccc1N1CC23C=CC(O2)C(C(=O)O)C3C1=O (stereo unspecified) | -4.8 | 4.9% | 3.6%
O=C(NCc1ccco1)c1ccc(COc2cc(Cl)ccc2Cl)cc1 | -2.2 | -4.9% | .
O=C(COC(=O)c1nc(-c2ccccc2)n(-c2cccc(C(F)(F)F)c2)n1)NCc1cccs1 | -19.8 | -3.6% | .
CCN(CC)C(=O)CSc1nnc(CCN)o1 | -81.7* | 0.3% | 1.4%
COc1ccc2nc(SCC(=O)Nc3c(C)cccc3C)[nH]c2c1 | -22.4 | -4.2% | 4.0%
COc1ccc(NC(=O)N2CCCC2)cc1OC | -108.8* | -4.0% | 21.6%
CCn1c2ccccc2c2cc(N=C3SC(CC(=O)Nc4ccccc4OC)C(=O)N3CCOC)ccc21 (stereo unspecified) | -97.9* | -11.8% | .
C=CCNc1nc(-c2ccc(Cl)cc2)cs1 | 49.3 | -0.2% | 8.7%
